Beta apoptosis: blocks beta cell apoptosis. INS-1E cytokine-induced death, ATP luminescence, 48 h; percent of positive-control rescue, neutral wells zero. protection from apoptosis, % (concentration not given with the values). hit rate 0.8% among 300,000. AID 435005;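 active = Every replicate reaches about 75%, or at least half do and their mean reaches it too, limit read from the data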;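 note: 0% = cytokine-treated negative control wells and 100% = positive control rescue; higher means more ATP so stronger rescue from cytokine killing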
SKKanGAS inh: inhibitors of SKKanGAS S. pyogenes growth in kanamycin (SK-promoter or general growth effect); AID 1662; BacTiter-Glo, 6 h; hit rate 1.3% among 300,000; inhibition, % at 7.5 µM;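 active = mean replicate score, as percent of positive control median, at least 50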;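 note: strain carries kanamycin resistance gene driven by streptokinase promoter and grows in 40 µg/ml kanamycin; loss of luminescence reflects streptokinase promoter inhibition or plain growth inhibition; 0% = median of DMSO wells and 100% = positive control at its reference dose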
Mdm2-MdmX inh: human Mdm2/MdmX binding inhibition | SaOS-2 split-luciferase Mdm2/MdmX complementation, luminescence | hit rate 3% among 330,000 | O15151+Q00987 | inhibition, % at 8 µM;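 active = inhibition of at least 50% at 8 µM in the primary screen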
Target sequence (O15151 whole entry, looked up): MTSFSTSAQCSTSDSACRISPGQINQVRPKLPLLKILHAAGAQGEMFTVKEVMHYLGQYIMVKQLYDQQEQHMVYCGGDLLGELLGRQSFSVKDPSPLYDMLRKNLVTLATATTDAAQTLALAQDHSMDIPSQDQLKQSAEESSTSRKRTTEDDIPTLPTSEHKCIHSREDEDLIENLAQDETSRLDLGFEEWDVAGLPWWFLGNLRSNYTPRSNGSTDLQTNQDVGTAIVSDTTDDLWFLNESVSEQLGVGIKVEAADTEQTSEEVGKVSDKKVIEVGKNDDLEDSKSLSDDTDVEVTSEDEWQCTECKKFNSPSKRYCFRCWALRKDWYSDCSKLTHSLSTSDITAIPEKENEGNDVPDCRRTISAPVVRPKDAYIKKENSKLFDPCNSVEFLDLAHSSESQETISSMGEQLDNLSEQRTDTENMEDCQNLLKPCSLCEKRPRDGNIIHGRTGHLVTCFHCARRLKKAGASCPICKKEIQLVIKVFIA
Target sequence (Q00987 whole entry, looked up): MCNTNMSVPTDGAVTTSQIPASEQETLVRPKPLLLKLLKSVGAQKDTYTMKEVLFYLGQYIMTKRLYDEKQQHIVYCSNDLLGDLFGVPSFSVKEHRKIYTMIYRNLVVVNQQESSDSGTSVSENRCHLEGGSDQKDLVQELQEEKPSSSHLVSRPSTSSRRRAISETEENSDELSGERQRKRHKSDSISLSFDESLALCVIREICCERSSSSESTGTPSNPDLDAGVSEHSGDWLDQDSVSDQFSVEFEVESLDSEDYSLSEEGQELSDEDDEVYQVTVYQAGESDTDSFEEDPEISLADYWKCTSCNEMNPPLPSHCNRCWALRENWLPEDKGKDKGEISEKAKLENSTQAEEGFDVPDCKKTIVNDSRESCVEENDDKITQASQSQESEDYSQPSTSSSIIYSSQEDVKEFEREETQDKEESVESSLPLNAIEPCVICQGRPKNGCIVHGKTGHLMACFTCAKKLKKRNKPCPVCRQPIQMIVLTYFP
NR3A LBD binder: modulators (binders) of human NR3A ligand-binding domain. NR3A LBD differential scanning fluorimetry, Tm shift; 0% = protein alone, 100% = glycine-bound protein. Tm shift relative to glycine control, % at 25 µM. hit rate 2.5% among 340,000;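 active = melting temperature shift of at least 10% of the positive control shift, at one fixed dose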
MPTP block: blocks calcium-induced mitochondrial swelling. isolated mouse mitochondria, Ca2+ swelling absorbance, 30 min. inhibition, % at 10 µM. hit rate 1.4% among 360,000. AID 602449;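 active = inhibition of 50% or more, scaled per plate between neutral and stimulator controls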;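 note: 0% = DMSO wells given calcium and 100% = 1 mM EGTA wells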
CSC inhib: cancer stem cell inhibition; cancer stem cell-like cells viability, luminescence; hit rate 1.1% among 300,000; inhibition, % at 7.5 µM; in the data active = inhibition above about 75%; tested in HMLE shEcad cells
Mdm2-MdmX conf: human Mdm2/MdmX binding inhibition, confirmed | inhibition, % at 8 µM | luminescent assay | hit rate 55% among 10,000 | shares compounds with Mdm2-MdmX inh; in the data active = inhibition above about 40%
FLuc counter: counter-screen for Mdm2/MdmX inhibitors: full-length luciferase; shares compounds with Mdm2-MdmX inh; SaOS-2 full-length luciferase counterscreen, luminescence; hit rate 77% among 6,200; inhibition, % at 8 µM;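 active = mean inhibition at 8 µM reaching about 37%, which flags the compound as non-specific, limit read from the data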;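 note: p53-null SaOS-2 cells with luciferase driven by a doxycycline-inducible promoter; compound on cells about two nights before reading with doxycycline added after day one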
* marks the source's active call; other numbers are inactive results; u = inconclusive; x = no result shown. Hits are enriched below; roughly 6.9% of the tested compounds scored in any of these assays.

SMILES | Beta apoptosis | SKKanGAS inh | Mdm2-MdmX inh | NR3A LBD binder | MPTP block | CSC inhib | Mdm2-MdmX conf | FLuc counter
CCC(CC)NC(=O)Nc1ccc(F)cc1F | 1.6 | 4.4 | -18.5 | -5.6 | 1.8 | -5.8 | x | x
CC1=C(C(=O)Nc2cc(C(=O)NCCCOC(C)C)ccc2C)SCCO1 | -4.7 | -1.0 | 5.6 | -4.7 | 1.0 | -8.7 | x | x
O=C(N/N=C/c1ccc(O)cc1O)c1ccc(NC(=O)C2CCCCC2)cc1 | u | 2.1 | 68.0* | 23.4* | -2.1 | -4.0 | 54.0* | 37.9*
C/C(=N\NC(=O)CCCNc1ccc(C)cc1)c1ccccn1 | 53.8 | -12.1 | 62.3* | 0.5 | -0.4 | 34.3 | 55.2* | 47.0*
COc1ccccc1NC(=O)Cn1nnc(C(=O)NCc2cccs2)c1N | x | -9.3 | 55.6* | 0.2 | 1.8 | 54.0 | 63.8* | 67.6*
COC(=O)c1[nH]c2c(c1C)C(=O)CC(c1cccc(OC)c1)C2 (stereo not given) | 30.8 | 1.3 | 53.6* | -2.0 | 0.1 | 66.5 | 58.6* | 92.5*
Cc1ccc(O)c(C(=O)c2cnc3c(c2)CN(C)C(=O)N3)c1 | -11.1 | -7.8 | 62.9* | -0.2 | -2.3 | 21.4 | 48.6* | 56.0*
CN1CCN(c2ccccc2NC(=O)c2cc3c(s2)-c2ccccc2OC3)CC1 | 4.5 | 2.3 | 57.2* | -2.2 | 1.0 | 42.0 | 52.1* | 63.4*
COc1ccc(-n2c(SCCC#N)nnc2-c2cc(Cl)ccc2OC)cc1Cl | 0.3 | 2.6 | 53.9* | 0.0 | 0.9 | 66.8 | 64.5* | 50.9*
O=C(N/N=C/c1cccnc1)c1ccc([N+](=O)[O-])cc1 | 0.2 | -1.8 | 7.5 | -0.6 | -4.5 | -6.8 | x | x
COc1ccc(S(=O)(=O)Nc2cc3c4c(c2)CCN4C(=O)CC3)cc1OC | -4.8 | 12.9 | -2.6 | -0.1 | 0.0 | -1.5 | x | x
CCN(Cc1ccc(N(C)C)cc1)C(C)C(=O)Nc1ccc(S(=O)(=O)N2CCCC2)cc1 (stereo not given) | -0.4 | x | -14.5 | -0.4 | -0.6 | -10.6 | x | x
CN(Cc1nc2ccccc2c(=O)[nH]1)C(=O)c1cccc(S(=O)(=O)N2CCc3ccccc32)c1 | 6.1 | x | 80.9* | -1.3 | 1.9 | 23.8 | 55.0* | 67.6*
CCN(CC(=O)Nc1ccccc1C(F)(F)F)C(=O)c1ccc2[nH]c3c(c2c1)CC(C)CC3 (stereo not given) | 9.8 | -12.7 | -8.2 | -1.2 | -0.6 | 21.7 | x | x
Cc1ccc(C)c2sc(N3CCN(C(=O)c4ccc([N+](=O)[O-])o4)CC3)nc12 | 19.5 | 65.4* | 90.2* | -2.3 | 1.2 | 23.9 | 50.8* | 54.9*
Cc1ccc(C(=O)NCc2ccco2)cc1S(=O)(=O)N1CCCC1 | 3.9 | 1.7 | 15.0 | -1.6 | -0.1 | -1.4 | x | x
O=C(Nc1ccc2c(c1)OCCO2)c1oc2ccccc2c1NC(=O)C1CC1 | 10.4 | -8.4 | 8.5 | -4.3 | 0.4 | -12.0 | x | x
O=C(Cn1nc(C(F)F)cc1C1CC1)N1CCCC1 | 2.0 | -1.3 | 13.7 | -0.9 | -2.6 | -3.2 | x | x
COc1ccc(NC(=O)c2nnn(CC(=O)Nc3ccccc3OC)c2N)c(OC)c1 | -2.5 | 0.4 | 67.7* | 3.3 | 0.3 | -0.3 | -2.3 | x
c1ccc(C[C@H]2CNCCN2CCc2cccc3ccccc23)cc1 | 3.6 | 3.7 | 14.2 | 0.3 | 42.1 | -2.2 | x | x
CCN1CCN(C(=S)Nc2cccc(C(F)(F)F)c2)CC1 | -8.3 | 0.3 | 34.5 | -3.8 | 36.0 | -2.0 | x | x
C=C(C(=O)c1ccccc1)C(c1ccccc1)C(C)C(=O)c1ccccc1 (stereo not given) | x | 18.6 | 92.1* | -2.7 | 0.7 | 110.8* | 62.5* | 44.0*
O=[N+]([O-])c1ccc(Cl)c(-c2ccc(/C=N/c3c(-c4ccco4)nc4ccccn34)o2)c1 | -1.0 | -11.0 | 66.1* | -1.4 | 1.4 | -0.6 | -1.1 | x
CCN1C(=O)c2cccc3c(S(=O)(=O)N4CCC(C)CC4)ccc1c23 | -9.3 | x | 82.8* | 5.2 | -0.4 | -11.9 | 42.5* | 82.7*
COc1cc(C(=O)Nc2ccc3c(c2)nc(C)n3C)cc(OC)c1OC | 8.5 | -13.9 | 66.6* | -1.8 | 0.7 | 14.9 | 43.3* | 60.8*
SMILES | Beta apoptosis | SKKanGAS inh | Mdm2-MdmX inh | NR3A LBD binder | MPTP block | CSC inhib | Mdm2-MdmX conf | FLuc counter
CCOC(=O)c1c(-c2ccc(C)cc2)csc1NC(=O)c1ccc(N2C(=O)CCC2=O)cc1 | -7.3 | 44.4 | -7.2 | -5.0 | 0.6 | 12.4 | x | x
CCNC(=O)C1(C)CCN(Cc2ccc(-c3ccccc3)cc2)C1 (stereo not given) | x | x | x | x | -0.9 | x | x | x
O=S(=O)(c1ccccc1)N1CCN(C(=S)Nc2ccc(F)cc2)CC1 | x | 0.3 | 25.6 | -1.3 | 1.4 | 4.2 | x | x
COc1cccc(CN2C[C@]34C=C[C@@H](C[C@@H]3S2(=O)=O)O4)c1 | -5.7 | -1.4 | -13.7 | 2.6 | 1.0 | -6.3 | x | x
Cc1occc1C(=O)N/N=C/c1cccc2ccccc12 | -0.5 | -2.2 | -96.4 | -2.7 | 1.4 | 1.3 | x | x
Cc1cc(C(=O)Cn2nnc3ccccc3c2=O)c(C)n1-c1ccccc1F | 3.4 | 4.7 | 85.1* | -1.2 | -2.3 | 43.9 | 78.3* | 103.4*
CC(=O)Nc1cccc(C(=O)OC(C)C(=O)NC(=O)NC2CCCCC2)c1 (stereo not given) | -1.3 | -14.3 | 23.6 | 3.3 | -2.0 | -10.4 | x | x
COc1cccc(NC(=O)NCc2ccccc2Cl)c1 | -0.6 | 0.3 | -8.5 | -7.4 | 3.3 | 3.7 | x | x
CCCn1c(=N)n(CC(O)COc2ccc(C)cc2)c2ccccc21 (stereo not given) | 10.1 | -10.8 | 13.7 | -1.1 | 0.8 | 8.9 | x | x
CC(=O)c1cccc(NC(=S)NCc2ccco2)c1 | -7.3 | 36.2 | -20.0 | -7.8 | 1.6 | x | x | x
COc1cccc(N=Nc2c(N)[nH]n3c(=O)cc(-c4ccccc4)nc23)c1 | 26.2 | 109.6* | 61.7* | 1.3 | -0.9 | -8.3 | 33.7 | x
Cc1cc(C(=O)CN2C(=O)c3ccccc3S2(=O)=O)c(C)n1-c1ccccc1 | -0.2 | 14.2 | 56.9* | 0.6 | -2.6 | -6.9 | 31.9 | x
OC(c1cc(F)cc(Cl)c1)c1ncc(-c2cccc(C(F)(F)F)c2)[nH]1 (stereo not given) | x | x | x | x | 37.5 | x | x | x
CC(OC(=O)Cc1ccc(F)cc1)C(=O)NCc1ccc2c(c1)OCO2 (stereo not given) | -4.9 | -2.5 | 16.0 | -2.0 | -1.3 | 4.9 | x | x
Cc1ccc2nc(N(CCCN(C)C)C(=O)c3cc(-c4cccs4)nc4ccccc34)sc2c1 | 21.1 | 18.4 | 95.7* | 7.1 | 0.8 | 103.3* | 46.1* | 37.3*
O=C(NC(=S)Nc1ccc(O)cc1)C1CCCC1 | -5.5 | x | -24.5 | 1.8 | -1.3 | -8.4 | x | x
CC1(C)CC(=O)c2sc(NC(=O)CCS(=O)(=O)c3ccccc3)nc2C1 | -25.1 | -1.9 | 71.4* | 1.4 | -1.2 | 27.5 | 25.8 | x
O=C(O)CCCC(=O)N1CCc2cc(S(=O)(=O)NCc3ccc(F)cc3)ccc21 | 4.1 | 2.7 | -8.0 | 4.0 | -1.7 | -6.9 | x | x

Screens: PubChem, several laboratories
